PubChem BioAssay (NCATS)
Inconclusive results are not listed. Unmarked numbers belong to inactive results. Active and inactive are the calls of the source. The call rests on the fitted dose curve; in most records, active means well fitted activation curve with a large enough effect; inconclusive means small, poorly fitted or top-dose-only effect; inactive means no such curve, though single readings can be large or run the other way. Starred links: 1 amine or outer side, 2 acyl side, 3 side chain; linkers in the order of their positions; H or OH if unused. Positions of bridges follow the written chain, without caps; N, C: chain ends. Non-standard residues stand in square brackets, D forms with d. Residues, ends and D or L forms follow the SMILES beside them. ξ: configuration not given here. *: point of attachment. X11 = NC1=NCCC(C(N[*:1])C(=O)[*:2])N1; ΔAla(3-NHCONH2) = NC(=O)NC=C(N)C(=O)O; ξβ3hOrn = NCCCC(N)CC(=O)*; Dap = NC[CH](N)C(=O)O

Target: Cellular tumor antigen p53 (Homo sapiens) (UniProt P04637)
Assay: Primary qHTS for small molecule compounds that upregulate eGFP-tagged delta133p53alpha (in N-terminal) cells. (AID 2060322); further: nearly all actives have a fitted effect of over 75% in size;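 on activation: series mostly up to about 56 µM; 0% = DMSO vehicle and 100% = reference activator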
Conditions: NCI-H358 eGFP-delta133p53alpha fluorescence, 24 h; activation: stronger effect = higher value
How it was run: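 NCI-H358 cells pre-induced 24 h with 10 ng/ml doxycycline for eGFP-delta133p53alpha, plated dox-free and exposed 24 h at 37C to titrated compounds. Fixed, Hoechst-stained; gated GFP peak intensity by laser scanning cytometry, normalized to DMSO (0%) and 57.5 uM 5-azacytidine (100%).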
Potency means the concentration at half of the fitted maximal effect.

Sequence of Cellular tumor antigen p53 (Homo sapiens) (P04637 whole entry, looked up): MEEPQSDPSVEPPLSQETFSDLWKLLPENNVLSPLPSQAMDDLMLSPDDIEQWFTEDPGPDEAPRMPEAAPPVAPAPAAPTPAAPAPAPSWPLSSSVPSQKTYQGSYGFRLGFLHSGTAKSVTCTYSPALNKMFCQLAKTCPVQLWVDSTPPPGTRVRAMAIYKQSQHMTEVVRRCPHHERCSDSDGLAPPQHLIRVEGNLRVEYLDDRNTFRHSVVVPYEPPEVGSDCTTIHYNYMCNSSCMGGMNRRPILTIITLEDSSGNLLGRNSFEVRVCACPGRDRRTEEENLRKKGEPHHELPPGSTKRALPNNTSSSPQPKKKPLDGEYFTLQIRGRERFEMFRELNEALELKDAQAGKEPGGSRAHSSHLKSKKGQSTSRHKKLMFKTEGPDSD

SMILES | activation | Potency
CCc1nn(CCCN2CCN(c3cccc(Cl)c3)CC2)c(=O)n1CCOc1ccccc1 | -3.35% | –
CCCCC1=NC2(CCCC2)C(=O)N1Cc1ccc(-c2ccccc2-c2nn[nH]n2)cc1 | 6.69% | –
NCCCC(N)CC(=O)NCC1NC(=O)C(CO)NC(=O)C(N)CNC(=O)C(C2CCN=C(N)N2)NC(=O)C(=CNC(N)=O)NC1=O (stereo not drawn) (H-[Dap]S[Dap](ξβ3hOrn)[ΔAla(3-NHCONH2)][X11]; lactam 1-C; configuration not given here) | -4.18% | –
Cc1cc(C=c2sc3nc4ccccc4n3c2=O)c(C)n1-c1ccccc1 | -10.2% | –
CO[C@@H]1C(N(C)C(=O)c2ccccc2)C[C@H]2O[C@]1(C)n1c3ccccc3c3c4c(c5c6ccccc6n2c5c31)C(=O)NC4=O (some centres undefined) | – | 9.68 µM (active)
N#CC(=C(O)c1ccc(Cl)cc1Cl)c1nc2cc(Cl)ccc2c(=O)[nH]1 | 7.18% | –
CCOC(=O)[C@H](CCc1ccccc1)N[C@@H](C)C(=O)N1CCCC1C(=O)O (some centres undefined) | -2.61% | –
O=C(CCBr)N1CCN(C(=O)CCBr)CC1 | 20.9% | –
c1ccc(CNCCNCc2ccccc2)cc1 | 2.51% | –
CC(=O)Nc1ccc(C(=O)O)cc1 | 26.6% | –
CCOC(=O)c1cccnc1 | -9.6% | –
CC(C)C(C)(C)C(C)(C)C(C)(C)S | 5.08% | –
COC(=O)c1cc(Cl)ccc1OC | 2.51% | –
COc1c(N2C[C@@H]3CCCN[C@@H]3C2)c(F)cc2c(=O)c(C(=O)O)cn(C3CC3)c12 | 4.18% | –
